Read-outs that look alike come from different tables or passages of the source.
Tests used:
GRK3 = system: T1, GRK3; conditions: concentration: 1 μM, replicates: in singlicate; n = 1
T1 construct: gene ADRBK2

GRK4 = conditions: concentration: 1 μM, replicates: in singlicate; n = 1
GRK7 = conditions: concentration: 1 μM, replicates: in singlicate; n = 1
GSK3A = conditions: concentration: 1 μM, replicates: in singlicate; n = 1
GSK3B = conditions: n = 1
HASPIN = system: T2, HASPIN; conditions: concentration: 1 μM, replicates: in singlicate; n = 1
T2 construct: gene GSG2

HCK = conditions: concentration: 1 μM, replicates: in singlicate; n = 1
HIPK1 = conditions: concentration: 1 μM, replicates: in singlicate; n = 1
HIPK2 = conditions: concentration: 1 μM, replicates: in singlicate; n = 1
HIPK3 = conditions: concentration: 1 μM, replicates: in singlicate; n = 1
HIPK4 = conditions: concentration: 1 μM, replicates: in singlicate; n = 1
HPK1 = conditions: concentration: 1 μM, replicates: in singlicate; n = 1
HUNK = conditions: concentration: 1 μM, replicates: in singlicate; n = 1
ICK = conditions: concentration: 1 μM, replicates: in singlicate; n = 1
IGF1R = conditions: concentration: 1 μM, replicates: in singlicate; n = 1
IKK-alpha = system: T3, IKK-alpha; conditions: concentration: 1 μM, replicates: in singlicate; n = 1
T3 construct: gene CHUK

IKK-beta = system: T4, IKK-beta; conditions: concentration: 1 μM, replicates: in singlicate; n = 1
T4 construct: gene IKBKB

IKK-epsilon = system: T5, IKK-epsilon; conditions: concentration: 1 μM, replicates: in singlicate; n = 1
T5 construct: gene IKBKE

INSRR = conditions: concentration: 1 μM, replicates: in singlicate; n = 1
INSR = conditions: concentration: 1 μM, replicates: in singlicate; n = 1
[1] = concentration: 1 μM, replicates: in singlicate
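Also: KINOMEscan kinase panel screen.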

CC(C)c1cc(-c2ccc3c(N)n[nH]c3c2)nc(N)n1 [GSK2250882]
%Inh (GRK3): 0%
%Inh (GRK4): 10%
%Inh (GRK7): 0%
%Inh (GSK3A): 0%
%Inh (GSK3B; [1]): 0%
%Inh (HASPIN): 83%
%Inh (HCK): 0%
%Inh (HIPK1): 15%
%Inh (HIPK2): 0%
%Inh (HIPK3): 9%
%Inh (HIPK4): 30%
%Inh (HPK1): 45%
%Inh (HUNK): 0%
%Inh (ICK): 0%
%Inh (IGF1R): 6%
%Inh (IKK-alpha): 0%
%Inh (IKK-beta): 4%
%Inh (IKK-epsilon): 10%
%Inh (INSRR): 0%
%Inh (INSR): 4%

CCn1c(-c2ccccc2)nc2cnccc21 [SB-733416]
%Inh (GRK3): 70%
%Inh (GRK4): 29%
%Inh (GRK7): 0%
%Inh (GSK3A): 0%
%Inh (GSK3B; [1]): 25%
%Inh (HASPIN): 0%
%Inh (HCK): 17%
%Inh (HIPK1): 0%
%Inh (HIPK2): 0%
%Inh (HIPK3): 10%
%Inh (HIPK4): 0%
%Inh (HPK1): 48%
%Inh (HUNK): 0%
%Inh (ICK): 46%
%Inh (IGF1R): 7%
%Inh (IKK-alpha): 37%
%Inh (IKK-beta): 43%
%Inh (IKK-epsilon): 19%
%Inh (INSRR): 2%
%Inh (INSR): 4%

Fc1ccc(-c2nc3n(c2-c2ccncc2)CCS3)cc1 [GI98581]
%Inh (GRK3): 21%
%Inh (GRK4): 0%
%Inh (GRK7): 0%
%Inh (GSK3A): 14%
%Inh (GSK3B; [1]): 19%
%Inh (HASPIN): 13%
%Inh (HCK): 0%
%Inh (HIPK1): 0%
%Inh (HIPK2): 0%
%Inh (HIPK3): 0%
%Inh (HIPK4): 0%
%Inh (HPK1): 44%
%Inh (HUNK): 8%
%Inh (ICK): 0%
%Inh (IGF1R): 17%
%Inh (IKK-alpha): 0%
%Inh (IKK-beta): 0%
%Inh (IKK-epsilon): 0%
%Inh (INSRR): 6%
%Inh (INSR): 0%

Nc1ncnc2occ(-c3ccc4c(c3)CCN4C(=O)Cc3cc(F)ccc3F)c12 [GSK2645446]
%Inh (GRK3): 0%
%Inh (GRK4): 0%
%Inh (GRK7): 0%
%Inh (GSK3A): 0%
%Inh (GSK3B; [1]): 2%
%Inh (HASPIN): 0%
%Inh (HCK): 0%
%Inh (HIPK1): 0%
%Inh (HIPK2): 0%
%Inh (HIPK3): 0%
%Inh (HIPK4): 0%
%Inh (HPK1): 31%
%Inh (HUNK): 0%
%Inh (ICK): 0%
%Inh (IGF1R): 0%
%Inh (IKK-alpha): 0%
%Inh (IKK-beta): 0%
%Inh (IKK-epsilon): 41%
%Inh (INSRR): 0%
%Inh (INSR): 0%

CC[C@@H]1CO[C@H](C(=O)Nc2ccccc2)CN1c1cc(-c2ccc3c(N)n[nH]c3c2)nc(NC)n1 [GSK2376236]
%Inh (GRK3): 0%
%Inh (GRK4): 0%
%Inh (GRK7): 0%
%Inh (GSK3A): 12%
%Inh (GSK3B; [1]): 17%
%Inh (HASPIN): 0%
%Inh (HCK): 0%
%Inh (HIPK1): 9%
%Inh (HIPK2): 0%
%Inh (HIPK3): 4%
%Inh (HIPK4): 0%
%Inh (HPK1): 15%
%Inh (HUNK): 0%
%Inh (ICK): 0%
%Inh (IGF1R): 0%
%Inh (IKK-alpha): 0%
%Inh (IKK-beta): 1%
%Inh (IKK-epsilon): 6%
%Inh (INSRR): 0%
%Inh (INSR): 10%

O=C1NC(=O)C(c2ccc(Cl)cc2)=C1Nc1cccc(Cl)c1 [SB-317651]
%Inh (GRK3): 0%
%Inh (GRK4): 21%
%Inh (GRK7): 30%
%Inh (GSK3A): 0%
%Inh (GSK3B; 1 µM): 15%
%Inh (HASPIN): 0%
%Inh (HCK): 0%
%Inh (HIPK1): 19%
%Inh (HIPK2): 34%
%Inh (HIPK3): 0%
%Inh (HIPK4): 0%
%Inh (HPK1): 12%
%Inh (HUNK): 0%
%Inh (ICK): 28%
%Inh (IGF1R): 0%
%Inh (IKK-alpha): 0%
%Inh (IKK-beta): 0%
%Inh (IKK-epsilon): 0%
%Inh (INSRR): 0%
%Inh (INSR): 11%

Cl.Cl.Cl.N#Cc1ccc(CCNc2nccc(-c3cccc(CN4CCNCC4)c3)n2)cc1 [GSK2137462]
%Inh (GRK3): 0%
%Inh (GRK4): 0%
%Inh (GRK7): 5%
%Inh (GSK3A): 31%
%Inh (GSK3B; [1]): 7%
%Inh (HASPIN): 42%
%Inh (HCK): 0%
%Inh (HIPK1): 1%
%Inh (HIPK2): 0%
%Inh (HIPK3): 21%
%Inh (HIPK4): 26%
%Inh (HPK1): 48%
%Inh (HUNK): 0%
%Inh (ICK): 5%
%Inh (IGF1R): 11%
%Inh (IKK-alpha): 0%
%Inh (IKK-beta): 0%
%Inh (IKK-epsilon): 20%
%Inh (INSRR): 0%
%Inh (INSR): 87%

COC(=O)C(NC(=O)NC1CCN(c2ccnc(Nc3ccc(F)cc3)n2)C1)c1ccccc1 (stereo not shown) [GSK1379712]
%Inh (GRK3): 18%
%Inh (GRK4): 0%
%Inh (GRK7): 0%
%Inh (GSK3A): 16%
%Inh (GSK3B; [1]): 4%
%Inh (HASPIN): 0%
%Inh (HCK): 0%
%Inh (HIPK1): 12%
%Inh (HIPK2): 0%
%Inh (HIPK3): 48%
%Inh (HIPK4): 8%
%Inh (HPK1): 51%
%Inh (HUNK): 0%
%Inh (ICK): 9%
%Inh (IGF1R): 5%
%Inh (IKK-alpha): 0%
%Inh (IKK-beta): 0%
%Inh (IKK-epsilon): 32%
%Inh (INSRR): 0%
%Inh (INSR): 2%

From PMC5540273 (PLoS ONE, 2017)
